The supplement of paper PMC9694430

Experiments:
Assay in all cases: thermal shift delta Tm vs DMSO control; higher = stronger stabilization (binding)
Conditions in all cases: 12.5 µM; protein concentration 2 µM
[1] = test system: LOC_OS04G57630-cb004
Summary of the method: (§1)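 Purified, E. coli-expressed rice kinase domain constructs were tested by differential scanning fluorimetry in 96-well plates: 19.5 μl of 2 μM kinase in 100 mM potassium phosphate pH 7.5, 150 mM NaCl, 10% glycerol, 5 × SYPRO Orange, plus compound in DMSO. Fluorescence was read from 25°C to 95°C at 0.05°C/s. Melting temperatures came from Boltzmann fits, and the shift is the triplicate mean relative to protein with DMSO alone.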

[2] = test system: LOC_OS05G07850-cb002
Summary of the method: as §1

[3] = test system: LOC_OS05G16824-cb004
Summary of the method: as §1

[4] = test system: LOC_OS05G28520-cb001
Summary of the method: as §1

[5] = test system: LOC_OS05G30820-cb001
Summary of the method: as §1

[6] = test system: LOC_OS05G43570-cb004
Summary of the method: as §1

[7] = test system: LOC_OS06G16330-cb003
LOC_OS06G16330-cb003, sequence (as listed by the source): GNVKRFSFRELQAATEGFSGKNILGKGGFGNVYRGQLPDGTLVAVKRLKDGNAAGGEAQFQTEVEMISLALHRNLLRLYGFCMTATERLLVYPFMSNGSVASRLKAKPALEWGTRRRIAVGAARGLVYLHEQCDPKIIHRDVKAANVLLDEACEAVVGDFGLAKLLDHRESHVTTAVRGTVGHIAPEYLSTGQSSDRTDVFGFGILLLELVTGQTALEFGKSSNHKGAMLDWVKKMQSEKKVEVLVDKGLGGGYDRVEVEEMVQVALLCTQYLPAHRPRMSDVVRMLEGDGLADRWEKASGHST
Summary of the method: as §1

[8] = test system: T1, LOC_OS06G22820-cb001
T1 sequence (whole entry): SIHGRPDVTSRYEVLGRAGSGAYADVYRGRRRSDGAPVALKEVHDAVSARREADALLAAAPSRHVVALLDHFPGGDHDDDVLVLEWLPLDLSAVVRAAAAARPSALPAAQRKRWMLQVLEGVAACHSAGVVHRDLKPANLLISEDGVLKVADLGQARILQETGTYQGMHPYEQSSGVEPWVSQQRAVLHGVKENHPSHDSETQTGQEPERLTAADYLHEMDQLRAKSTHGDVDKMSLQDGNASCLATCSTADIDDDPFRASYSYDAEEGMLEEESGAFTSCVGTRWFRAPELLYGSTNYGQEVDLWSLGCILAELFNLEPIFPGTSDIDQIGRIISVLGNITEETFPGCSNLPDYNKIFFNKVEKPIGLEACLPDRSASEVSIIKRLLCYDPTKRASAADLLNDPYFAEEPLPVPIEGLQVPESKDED
Summary of the method: as §1

[9] = test system: LOC_OS07G06570-cb004
Summary of the method: as §1

[10] = test system: LOC_OS07G07230-cb001
Summary of the method: as §1

Cc1ccc(F)c(NC(=O)Nc2ccc(-c3cccc4[nH]nc(N)c34)cc2)c1 [Linifanib (ABT-869)]
thermal shift delta Tm [1]: 0.74 °C
thermal shift delta Tm [2]: 4.63 °C
thermal shift delta Tm [3]: 1.86 °C
thermal shift delta Tm [4]: 0.75 °C
thermal shift delta Tm [5]: 0.85 °C
thermal shift delta Tm [6]: 0.9 °C
thermal shift delta Tm [7]: 3.55 °C
thermal shift delta Tm [8]: 0.6 °C
thermal shift delta Tm [9]: 0.72 °C
thermal shift delta Tm [10]: 0.93 °C

CO[C@H]1C[C@@H]2CC[C@@H](C)[C@@](O)(O2)C(=O)C(=O)N2CCCC[C@H]2C(=O)O[C@H]([C@H](C)C[C@@H]2CC[C@@H](OP(C)(C)=O)[C@H](OC)C2)CC(=O)[C@H](C)/C=C(\C)[C@@H](O)[C@@H](OC)C(=O)[C@H](C)C[C@H](C)/C=C/C=C/C=C/1C [Ridaforolimus (Deforolimus, MK-8669)]
thermal shift delta Tm [1]: -0.31 °C
thermal shift delta Tm [2]: 0.02 °C
thermal shift delta Tm [3]: -1.14 °C
thermal shift delta Tm [4]: 0.42 °C
thermal shift delta Tm [5]: 0.41 °C
thermal shift delta Tm [6]: 0.24 °C
thermal shift delta Tm [7]: -0.22 °C
thermal shift delta Tm [8]: 0.77 °C
thermal shift delta Tm [9]: 1.03 °C
thermal shift delta Tm [10]: 0.31 °C

COc1cc2c(Oc3ccc4[nH]c(C)cc4c3F)ncnc2cc1OCCCN1CCCC1 [Cediranib (AZD2171)]
thermal shift delta Tm [1]: 0.99 °C
thermal shift delta Tm [2]: 1.23 °C
thermal shift delta Tm [3]: 1.08 °C
thermal shift delta Tm [4]: -0.22 °C
thermal shift delta Tm [5]: 0.46 °C
thermal shift delta Tm [6]: 0.17 °C
thermal shift delta Tm [7]: -0.02 °C
thermal shift delta Tm [8]: 0.55 °C
thermal shift delta Tm [9]: 0.63 °C
thermal shift delta Tm [10]: 0.34 °C

C[C@@H]1CN(CC(=O)Nc2ccc3c(c2)Cc2cccc(-c4cc(=O)cc(N5CCOCC5)o4)c2S3)C[C@H](C)O1
thermal shift delta Tm [1]: -0.04 °C
thermal shift delta Tm [2]: 0.16 °C
thermal shift delta Tm [3]: -0.46 °C
thermal shift delta Tm [4]: -0.13 °C
thermal shift delta Tm [5]: 0.31 °C
thermal shift delta Tm [6]: 0.21 °C
thermal shift delta Tm [7]: -0.2 °C
thermal shift delta Tm [8]: 0.77 °C
thermal shift delta Tm [9]: 1.02 °C
thermal shift delta Tm [10]: -0.36 °C

CN(C)Cc1cccc(N=C(c2ccccc2)c2c(O)[nH]c3cc(C(=O)N(C)C)ccc23)c1
thermal shift delta Tm [1]: 0.46 °C
thermal shift delta Tm [2]: 5.73 °C
thermal shift delta Tm [3]: 3.8 °C
thermal shift delta Tm [4]: -0.08 °C
thermal shift delta Tm [5]: 0.49 °C
thermal shift delta Tm [6]: 0.76 °C
thermal shift delta Tm [7]: 0.77 °C
thermal shift delta Tm [8]: 0.98 °C
thermal shift delta Tm [9]: 0.59 °C
thermal shift delta Tm [10]: -0.37 °C

CN(C)CCOc1ccc(-c2nc(-c3ccncc3)c(-c3ccc4c(c3)CC/C4=N\O)[nH]2)cc1
thermal shift delta Tm [1]: 0.24 °C
thermal shift delta Tm [2]: 1.09 °C
thermal shift delta Tm [3]: -2.35 °C
thermal shift delta Tm [4]: -0.03 °C
thermal shift delta Tm [5]: 0.65 °C
thermal shift delta Tm [6]: 0.64 °C
thermal shift delta Tm [7]: -0.3 °C
thermal shift delta Tm [8]: 0.47 °C
thermal shift delta Tm [9]: 0.49 °C
thermal shift delta Tm [10]: 0.18 °C

Cc1cccc(Nc2nc(NC3CCCCC3N)ncc2C(N)=O)c1 (stereo not given)
thermal shift delta Tm [1]: 0.83 °C
thermal shift delta Tm [2]: 7.79 °C
thermal shift delta Tm [3]: 5.17 °C
thermal shift delta Tm [4]: 0.36 °C
thermal shift delta Tm [5]: 2.02 °C
thermal shift delta Tm [6]: 0.63 °C
thermal shift delta Tm [7]: 6.85 °C
thermal shift delta Tm [8]: 0.81 °C
thermal shift delta Tm [9]: 1.04 °C
thermal shift delta Tm [10]: 0.47 °C

CNC(=O)c1ccccc1Nc1cc(Nc2ccc(N3CCOCC3)cc2OC)ncc1C(F)(F)F
thermal shift delta Tm [1]: 3.79 °C
thermal shift delta Tm [2]: 7.4 °C
thermal shift delta Tm [3]: 9.96 °C
thermal shift delta Tm [4]: 1.03 °C
thermal shift delta Tm [5]: 3.54 °C
thermal shift delta Tm [6]: 0.9 °C
thermal shift delta Tm [7]: 6.99 °C
thermal shift delta Tm [8]: 0.82 °C
thermal shift delta Tm [9]: 1.56 °C
thermal shift delta Tm [10]: 0.72 °C

CNC(=O)c1nn(C)c2c1C(C)(C)Cc1cnc(Nc3ccc(N4CCN(C)CC4)cc3)nc1-2
thermal shift delta Tm [1]: 3.76 °C
thermal shift delta Tm [2]: 6.76 °C
thermal shift delta Tm [3]: 7.67 °C
thermal shift delta Tm [4]: 4.23 °C
thermal shift delta Tm [5]: 0.45 °C
thermal shift delta Tm [6]: 0.22 °C
thermal shift delta Tm [7]: 4.37 °C
thermal shift delta Tm [8]: 0.43 °C
thermal shift delta Tm [9]: 0.26 °C
thermal shift delta Tm [10]: 0.04 °C

CCOc1ccn(-c2ccc(F)cc2)c(=O)c1C(=O)Nc1ccc(Oc2ccnc(N)c2Cl)c(F)c1
thermal shift delta Tm [1]: 0.68 °C
thermal shift delta Tm [2]: 11.6 °C
thermal shift delta Tm [3]: 1.29 °C
thermal shift delta Tm [4]: 0.56 °C
thermal shift delta Tm [5]: 0.42 °C
thermal shift delta Tm [6]: 1.2 °C
thermal shift delta Tm [7]: 4.26 °C
thermal shift delta Tm [8]: 0.43 °C
thermal shift delta Tm [9]: 0.64 °C
thermal shift delta Tm [10]: 0.01 °C
